Experimental data: the supplement of paper PMC3334620
In all, about 33,000 sequences were measured (“E-score (-0.5 to 0.5)”: median about -0.054, highest 2% from about 0.35 on). Shown is part of a subset that was picked to be rich in the highest values.

What follows are sequences tested against T1, Stb5 (UniProt P38699) (assay: PBM E-score (8-mer binding enrichment) (E-score (-0.5 to 0.5)); higher = stronger / more preferred TF binding). Settings: protein concentration: 200 nM; construct: GST-full length.
T1 sequence: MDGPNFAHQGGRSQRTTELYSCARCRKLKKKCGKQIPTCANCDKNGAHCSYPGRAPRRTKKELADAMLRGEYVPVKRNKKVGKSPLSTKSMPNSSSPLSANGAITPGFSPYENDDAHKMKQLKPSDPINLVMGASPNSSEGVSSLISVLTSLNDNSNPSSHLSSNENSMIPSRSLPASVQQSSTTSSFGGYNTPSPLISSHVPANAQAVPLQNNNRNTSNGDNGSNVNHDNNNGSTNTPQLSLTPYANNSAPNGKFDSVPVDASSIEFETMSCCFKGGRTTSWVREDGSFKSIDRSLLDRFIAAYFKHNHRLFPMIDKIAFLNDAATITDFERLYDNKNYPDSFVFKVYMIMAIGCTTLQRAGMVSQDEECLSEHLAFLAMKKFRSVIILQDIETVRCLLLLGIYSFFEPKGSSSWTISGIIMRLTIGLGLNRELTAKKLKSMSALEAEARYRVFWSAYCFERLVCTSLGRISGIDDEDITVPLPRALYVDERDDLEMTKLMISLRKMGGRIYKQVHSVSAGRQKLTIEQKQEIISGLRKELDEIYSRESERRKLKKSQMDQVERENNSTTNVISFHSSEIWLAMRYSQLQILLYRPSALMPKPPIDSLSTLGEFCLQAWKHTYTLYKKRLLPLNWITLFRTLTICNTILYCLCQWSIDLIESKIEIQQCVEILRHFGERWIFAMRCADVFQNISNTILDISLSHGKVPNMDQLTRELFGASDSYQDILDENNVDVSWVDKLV
Summary of the method: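 For each ungapped eight-base word taken together with its reverse complement, the Universal PBM Analysis Suite assigned an E-score. Binding data came from GST-tagged yeast transcription factors, applied at about 100-200 nM, on universal all-10-mer Agilent arrays made double-stranded by primer extension. Fluorescent anti-GST marked bound protein, and scans were normalised with masliner.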

| Sequence | PBM E-score |
| --- | --- |
| GTTGCAAC | 0.183 |
| ACCGCGGC | 0.412 |
| CTGGTGTC | -0.178 |
| CAAAGTAG | -0.164 |
| ACCGCCCG | 0.345 |
| CCGACAAA | 0.353 |
| CACCGACA | 0.44 |
| GAGTCGGA | 0.307 |
| ACGCCGAC | 0.435 |
| ATCCGCTG | 0.189 |
| TCCCGACA | 0.291 |
| AGGGCCGA | 0.354 |
| CTTCCCCA | -0.184 |
| CAAACACG | -0.114 |
| CACCCCGC | 0.394 |
| AAGTGCCC | 0.0216 |
| AGACTCCA | -0.139 |
| CGGAGTGC | 0.198 |
| ACCGCGGT | 0.39 |
| ACCCGCTC | 0.246 |
| TACCCACA | -0.228 |
| CCCTCTCA | -0.284 |
| TACGGGCA | 0.143 |
| AGGTCCGC | 0.425 |
| AGCTATTC | -0.0735 |

| Sequence | PBM E-score |
| --- | --- |
| ACGTCGGA | 0.264 |
| ATACCCCA | -0.0468 |
| ACGGTGTC | 0.408 |
| CCTGACCA | -0.291 |
| CGGCTATA | 0.367 |
| AATGCTGT | -0.0756 |
| GATCCCGC | 0.232 |
| AGTCGGTG | 0.385 |
| AAGGTCCG | 0.442 |
| CGGCGGGC | 0.361 |
| AAAAAGAT | -0.291 |
| GACGCCGA | 0.342 |
| GACAAAGA | -0.0701 |
| CCCCCGCC | 0.313 |
| CTATCCGA | 0.0404 |
| CTGGACTA | -0.143 |
| AACCTTCC | -0.135 |
| CGCGGTTA | 0.37 |
| ATCGCCGA | 0.387 |
| ACCTCACA | -0.181 |
| CCGCTACA | 0.262 |
| TAACAGTA | -0.227 |
| GAGCAATA | -0.118 |
| TCTGCAGA | 0.00207 |
| ATAGTCAC | -0.0899 |

| Sequence | PBM E-score |
| --- | --- |
| AGACCCAG | -0.291 |
| ACCACCTA | -0.134 |
| GCTGCTAA | 0.122 |
| CACCGCGA | 0.37 |
| TATACTCA | -0.245 |
| AGCCCGGG | 0.189 |
| AAAATATT | 0.114 |
| CGGCCATC | 0.157 |
| CAGCCCCG | 0.267 |
| ACAATTCG | -0.00889 |
| GGGTCCCA | -0.0448 |
| AGACCAGA | -0.27 |
| CGCCAGGA | -0.17 |
| CGCTTACG | 0.123 |
| AACAGCGA | 0.235 |
| AGCTCCTG | -0.18 |
| GGTATTAC | 0.386 |
| CGCCCGAC | 0.33 |
| CGGTTGTA | 0.309 |
| GCTTTTAC | 0.265 |
| ATCCGCCC | 0.218 |
| AGTGATAA | -0.0882 |
| CATACCGG | 0.193 |
| GTGTCCGA | 0.231 |
| CATGTGCC | -0.177 |

| Sequence | PBM E-score |
| --- | --- |
| AACCGGCG | 0.313 |
| AAATACTG | -0.0876 |
| GCCGCCAA | 0.24 |
| CCGCCCCG | 0.409 |
| ATAATACA | 0.0704 |
| AGCTACAG | -0.215 |
| ATAATGAA | -0.076 |
| GGCCCGAC | 0.358 |
| CTACCGAC | 0.264 |
| ACCCGCTA | 0.0951 |
| GAGGTATC | -0.0164 |
| CCGATGCG | 0.339 |
| GGGGGGTA | 0.0523 |
| GCCCGCTA | 0.233 |
| CGGGTGTA | 0.37 |
| ACGGACCG | 0.297 |
| CCTCCGTC | 0.195 |
| AAACCGTG | -0.0899 |
| CCCTGTAA | -0.0001 |
| TACCCCCA | -0.114 |
| AAACTCCC | 0.104 |
| GCCGCCCA | 0.19 |
| AGGACCGA | 0.33 |
| TAGCACTA | -0.246 |
| CGCCGGCA | 0.354 |

| Sequence | PBM E-score |
| --- | --- |
| ATAGCGCC | 0.361 |
| AAAGCGCG | 0.121 |
| GATAGGTA | -0.0734 |
| AACTGTGA | -0.19 |
| CACCCCCC | -0.14 |
| ATCAAACA | -0.234 |
| CCCTGGAG | -0.234 |
| GGGGGATA | 0.13 |
| TGTACGAA | -0.0429 |
| AAACCCGG | 0.395 |
| AATTGCCC | 0.0559 |
| ACTCCGGC | 0.307 |
| GCCCCCAC | 0.0261 |
| GCCCAAAC | -0.0152 |
| TCGACCCA | -0.256 |
| GACCGGTA | 0.231 |
| TAGAACAA | -0.15 |
| GGTGCCGA | 0.292 |
| TACGCCGA | 0.299 |
| CGACCGCC | 0.255 |
| ACTCTCTA | -0.205 |
| AGCGGTAG | 0.204 |
| AATATCCC | 0.291 |
| CGTAGTAC | 0.0304 |
| AACTTCTT | -0.0358 |

| Sequence | PBM E-score |
| --- | --- |
| CGACTAAC | 0.00814 |
| CCGCTCGC | 0.373 |
| GCTCCGCC | 0.347 |
| GTCCCGAA | 0.121 |
| ACCCCCGT | 0.365 |
| TACCGGTA | 0.36 |
| ACGCTCGC | -0.078 |
| ATGGACTC | -0.103 |
| CGTCGGTA | 0.357 |
| CTAAAGGA | 0.0339 |
| ATTCACAC | -0.136 |
| AGACCCCC | -0.165 |
| AAATGCTA | -0.223 |
| CTGCGGTA | 0.254 |
| AATAAGCA | -0.0559 |
| ATGGTTCG | -0.0398 |
| ATTACCCC | 0.362 |
| ACCGCTAC | 0.395 |
| CTGTTCGC | -0.0755 |
| ACGGTTGA | -0.165 |
| CGGAAGTA | 0.352 |
| AGTGGCAA | -0.04 |
| TCAATCCA | -0.0437 |
